Source: PubChem BioAssay AID1209 (Sanford-Burnham Center for Chemical Genomics, 2008)
The campaign covered roughly 190,000 compounds. About 810 (0.43%) were called active. Rule as the data show it: active = inhibition above about 50%; inactive = the rest. The sample as a whole holds a higher share of actives than the screen did.

molecular target: Mannose-6-phosphate isomerase (Homo sapiens) (UniProt P34949); experiment: MPI enzyme activity inhibition – biochemical, fluorescence intensity, coupled assay, primary screen (AID 1209); settings: purified PMI enzyme, at 20 µM, hits give high values;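 also: plate controls were DMSO vehicle for no effect and wells lacking substrate for full effect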
Sequence (P34949 whole entry, looked up): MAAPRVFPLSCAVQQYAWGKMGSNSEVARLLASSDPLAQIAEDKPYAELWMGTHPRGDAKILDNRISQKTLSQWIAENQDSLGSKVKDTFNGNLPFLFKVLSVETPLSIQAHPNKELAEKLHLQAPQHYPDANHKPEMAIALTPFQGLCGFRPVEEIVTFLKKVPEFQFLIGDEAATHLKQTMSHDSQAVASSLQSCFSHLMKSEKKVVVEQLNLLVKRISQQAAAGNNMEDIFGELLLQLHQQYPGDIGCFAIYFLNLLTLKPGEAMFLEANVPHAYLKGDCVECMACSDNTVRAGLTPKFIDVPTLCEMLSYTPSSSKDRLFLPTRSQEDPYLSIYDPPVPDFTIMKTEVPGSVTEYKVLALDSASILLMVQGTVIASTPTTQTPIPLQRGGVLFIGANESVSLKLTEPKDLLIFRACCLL

inhibition, active:
COc1ccccc1C1=Nn2c(COc3ccccc3)nnc2SC1 67.8%
NCCc1ccc(O)c(O)c1 64.5%
C[C@]12CC[C@@H]3c4cc(O)c(O)cc4CC[C@H]3[C@@H]1CC[C@@H]2O 51.8%
C=CCSc1nc2sc3c(c2c(=O)n1CC)CCc1ccccc1-3 71.8%
c1ccc(OCc2nnc3sc(-c4cccs4)nn23)cc1 65.5%
CC(C)(C)c1cc(=O)n(-c2ccccc2)[nH]1 64.7%
Nc1ccccc1NC1CCCCC1 64.3%
CCOC(=O)N1CCN(Cc2ccc(O)c3ncccc23)CC1 59.9%
Cc1cc2n(n1)SC(Nc1cccc3ccccc13)N2 (stereo not given) 56.1%

inhibition, inactive:
Fc1ccc(-c2nnc3sc(C4COc5ccccc5O4)nn23)cc1 (stereo not given) 0.9%
COc1ccc(N2C(=O)/C(=C/N(C)C)NC2=S)cc1 6.1%
O=C(C1CCC(C(=O)N2CCc3ccccc32)CC1)N1CCc2ccccc21 (stereo not given) 3.2%
CCOC(=O)N/C(N)=N/c1nc2ccccc2s1 3.7%
CCOC(=O)c1c(NCc2ccccc2)n[nH]c1C 13.3%
Oc1ccc(CNc2ccc(F)cc2)c2cccnc12 36.2%
CCN(CC)C(=O)c1cn(C)c(=O)c2cc(OC)c(OC)cc12 12.6%
CCOc1cc(C(=O)Nc2cccc(C(C)=O)c2)ccc1OCC(=O)N1CCCCC1 8.7%
CN=c1scc(-c2ccccc2F)n1/N=C(\C)c1cccnc1 -9.3%
CCOc1ccc(C2=Nn3c(nnc3-c3ccco3)SC2)cc1 8.1%
Cn1cccc1C(=O)NC(=O)COC(=O)c1ccccc1O 9.4%
O=C(NCCN1CCN(C(=O)c2cccs2)CC1)C(=O)Nc1ccc(Br)cc1 -0.2%
CCOC(=O)c1cc(-c2ccccc2)sc1NC(=O)c1cc(OC)c(OC)c(OC)c1 13%
Cc1ccc(/C=N\NC(=O)C2COc3cc4ccccc4cc3O2)o1 (stereo not given) 5%
Nc1[nH]c(=S)[nH]c(=O)c1-c1ccccc1 21.9%
Clc1cccc(-c2nnc3sc(-c4ccc5c(c4)OCO5)nn23)c1 9.8%
COc1ccc(O)c(/C=N/NC(=S)Nc2cccc(S(=O)(=O)N(C)C)c2)c1 -10.9%
COc1ccc2cc(/C(C)=N/NC(=O)C3CC3)ccc2c1 -1.6%
COc1cccc(C(c2sc3ncnn3c2O)N2CCc3ccccc3C2)c1 (stereo not given) 40.6%
Cc1ccc(NC(=O)CSc2nnc(C)n2-c2ccccc2)cc1 -1.7%
O=C(O)CS(=O)(=O)CC(=O)NCc1cccc(C(F)(F)F)c1 -2.8%
N#Cc1c(SCC(N)=O)nc(-c2ccccc2)c2c1CCCC2 -2.9%
Cc1cccc(NC(=O)CC2S/C(=N/c3nccs3)N(C)C2=O)c1 (stereo not given) -1.9%
Cc1nnc(N/N=C/c2ccc(-c3ccccc3F)o2)n1N -38.4%
O=C1CN(C(=O)CSc2nc(-c3ccccc3)cs2)c2ccccc2N1 -3.1%
N#CC1=C2SCN(Cc3ccco3)CN2C(=O)CC1c1c(F)cccc1Cl (stereo not given) -3.1%
CCOC(=O)c1cccc(C(=O)OCC)n1 7.8%
CCOC(=O)C1C(=O)NC(SCC(=O)OC)=C(C#N)C1c1ccccc1OCC (stereo not given) 14.3%
COc1ccc(NC(=O)/C=C/c2ccc(OC)c(OC)c2)cn1 -4.6%
O=C(O)CCCC(=O)Nc1cc([N+](=O)[O-])ccc1O 9.3%
C[C@]12CC[C@@H]3c4ccc(O)cc4CC[C@H]3[C@@H]1CC[C@@H]2O -5.7%
CCCCCn1c(SCC(=O)OC)nc2c1c(=O)[nH]c(=O)n2C 0.2%
CCCCCN(C(=O)NC(=O)Nc1nncs1)S(C)(=O)=O -0.4%
Nc1ccc(SCC(=O)Nc2cccc([N+](=O)[O-])c2)cc1 -7.1%
CC1(C)N=C(SCC(=O)Nc2ccc(Cl)cc2Cl)C(c2ccccc2)=N1 8.5%
CCCCNC(=O)c1sc(=S)n2c1[nH]c(=O)c1ccccc12 16.1%
CCN(CC)S(=O)(=O)c1ccc(N2CCCC2)c(NS(=O)(=O)c2ccc(OC)cc2)c1 -1.6%
COc1ccc(N/C=C2/CCCCC2=O)cc1 18.1%
O=[N+]([O-])c1nn(-c2ccc3c(c2)OCCO3)n(O)c1=NC1CCCCC1 6%
O=C1CSC(=Nc2ccccc2)N1Cc1ccccc1 6.4%
CCOC(=O)C1=C(Cc2ccc(OC)cc2)C(=O)c2ccccc2C1=O 22.9%
COc1cc(/C=N/Nc2ccc([N+](=O)[O-])cc2S(=O)(=O)N2CCOCC2)cc(OC)c1OC -6.8%
COc1cc(OC)cc(C(=O)NC(=S)Nc2cccnc2)c1 13.1%
Cc1cc(/C=N\NC(=O)COc2cccc3cccnc23)c(C)n1-c1ccccc1 1.7%
Oc1ccc(C2N=C(c3ccccc3)NC(c3ccccc3)=N2)cc1 3.9%
Cc1cc(C)c2nc3s/c(=C/c4ccc5c(c4)n(C)c(=O)n5C)c(=O)n3c2c1 37.9%
CCS(=O)(=O)c1ccc2c(c1)N(S(=O)(=O)c1ccc(Cl)cc1)CC(C(=O)O)O2 (stereo not given) -3.9%
S=c1[nH]c2cc(Cl)ccc2s1 -15.2%
CC/C(C)=N\N=C\c1c(O)n(CC)c2cc(C3=NNC(=O)CC3)ccc12 -47.5%
O=C(COC(=O)c1ccc(S(=O)(=O)N2CCCC2)cc1)Nc1cccnc1Cl -7.2%
COC(=O)c1sc(NC(=O)c2cc(-c3ccccc3)nc3ccccc23)c(C#N)c1C 5.2%
CCOC(=O)C1=C(C)N[C@@]2(O)c3ccccc3C(=O)[C@@]12O 21%
CC1(C)Cc2c(c(N3CCCC3)nc3sc4c(N5CCN(CCO)CC5)ncnc4c23)CO1 -22.8%
COc1cc(OC)c(C2CC(=O)N3CN(c4ccccc4C)CSC3=C2C#N)cc1OC (stereo not given) 30.5%
Cc1ccsc1/C=C/C(=O)O -2.7%
COc1ccccc1/C=C/C(=O)Nc1cccc(S(=O)(=O)NC2=NCCCCC2)c1 -3.7%
